# Assay results taken from the supplement of paper PMC8728848.
# Only a selection was taken, and the strongest signals are over-represented in it overall.
# B1: CaSRK1 (Capsicum annuum) (protein)
# chain: MALCKIFPFAFILLSCSCYLISGQRFDYPTANLSTTWINSVSAPHSIDYTDGSRIRAILLRGTFGPRYACGFYCNGNCESYLFAIFIVQTNSASQITSPAIGFPQVVWSANRNNPVKINSTLQLTAEGDLVLRDADGTLAWSTNTAGKSVAGLSLTDEGNLALFDSKNATVWQSFDHPTDALVPGQKLVPGMKLTASVSRTNWTAGGLFALSAIDNGLVAFVESNPPQKYFEASVGGSNTSGGSNYVKYLNGSLTLFTHSADTTELILISITPASSAQYMKLESNGHLKVYEWTSRGWREVDDLLTGFRGECNYPTVCGRYGICTMGQCSCPTSSSSRTYFRPIDVRRPSLGCSEVTKLTCQNTKKHSPLEVEDVDYFAFKAGISDTDLNTCKRACLEKCSCKAAFFRSGLNSSRTRGDCYLPTEIFSIMNNEKDRTRYDSVAFIKVQV
# Experiments:
# Test in all cases: glycan array binding signal (z-score within array); higher = stronger binding
# Conditions in all cases: glycan notation: IUPAC condensed, linker removed
# [1] = molecular target: Fuc(a1-2)Gal(b1-3)[Fuc(a1-4)]GlcNAc
# Summary of the method: (§1)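 Glycan array binding is given as a within-array Z-score, which can be read as non-binding when negative. The arrays, 3228 of them, came from the Consortium for Functional Glycomics database and were retained only where the protein sequence was available. Z-scores were averaged across arrays of the same protein sequence at different concentrations or buffers and across linkers.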
# [2] = molecular target: Fuc(a1-2)Gal6S(b1-3)GlcNAc6S
# Summary of the method: as §1
# [3] = molecular target: Fuc(a1-2)[Gal(a1-3)]Gal(b1-3)GlcNAc
# Summary of the method: as §1
# [4] = molecular target: Fuc(a1-2)[Gal(a1-3)]Gal(b1-3)GlcNAc(b1-2)Man(a1-3)[Fuc(a1-2)[Gal(a1-3)]Gal(b1-3)GlcNAc(b1-2)Man(a1-6)]Man(b1-4)GlcNAc(b1-4)GlcNAc
# Summary of the method: as §1
# [5] = molecular target: Fuc(a1-3)[Gal(b1-4)]Glc6S
# Summary of the method: as §1
# [6] = molecular target: Fuc(a1-3)[Gal(b1-4)]GlcNAc(b1-3)Gal(b1-4)[Fuc(a1-3)]GlcNAc
# Summary of the method: as §1
# [7] = molecular target: Fuc(a1-3)[Gal(b1-4)]GlcNAc6S
# Summary of the method: as §1
# [8] = molecular target: Gal(a1-3)Fuc(a1-2)Gal(b1-4)GlcNAc(b1-3)[Gal(a1-3)Fuc(a1-2)Gal(b1-4)GlcNAc(b1-6)]GalNAc
# Summary of the method: as §1
# Gal(a1-3)Gal(b1-3)GlcNAc = molecular target: Gal(a1-3)Gal(b1-3)GlcNAc
# Summary of the method: as §1
# Gal(b1-3)GalNAc = molecular target: Gal(b1-3)GalNAc
# Summary of the method: as §1
# [9] = molecular target: Gal(b1-3)GalNAc(a1-3)[Fuc(a1-2)]Gal(b1-4)Glc
# Summary of the method: as §1
# Gal(b1-3)GlcNAc(b1-2)Man = molecular target: Gal(b1-3)GlcNAc(b1-2)Man
# Summary of the method: as §1
# [10] = molecular target: Gal(b1-3)[Fuc(a1-4)]GlcNAc(b1-2)Man(a1-3)[Gal(b1-3)[Fuc(a1-4)]GlcNAc(b1-2)Man(a1-6)]Man(b1-4)GlcNAc(b1-4)[Fuc(a1-6)]GlcNAc
# Summary of the method: as §1
# [11] = molecular target: Gal(b1-3)[Neu5Ac(a2-6)]GalNAc
# Summary of the method: as §1
# Gal(b1-4)Glc6S = molecular target: Gal(b1-4)Glc6S
# Summary of the method: as §1
# [12] = molecular target: Gal(b1-4)GlcNAc(b1-3)Gal(b1-4)GlcNAc(b1-2)[Gal(b1-4)GlcNAc(b1-3)Gal(b1-4)GlcNAc(b1-6)]Man(a1-6)[Gal(b1-4)GlcNAc(b1-3)Gal(b1-4)GlcNAc(b1-2)Man(a1-3)]Man(b1-4)GlcNAc(b1-4)GlcNAc
# Summary of the method: as §1
# [13] = molecular target: Gal(b1-4)GlcNAc(b1-3)Gal(b1-4)GlcNAc(b1-3)Gal(b1-4)GlcNAc(b1-3)Gal(b1-4)GlcNAc(b1-2)Man(a1-3)[Gal(b1-4)GlcNAc(b1-3)Gal(b1-4)GlcNAc(b1-3)Gal(b1-4)GlcNAc(b1-3)Gal(b1-4)GlcNAc(b1-2)Man(a1-6)]Man(b1-4)GlcNAc(b1-4)[Fuc(a1-6)]GlcNAc
# Summary of the method: as §1
# [14] = molecular target: Gal(b1-4)GlcNAc(b1-3)Gal(b1-4)GlcNAc(b1-3)GalNAc
# Summary of the method: as §1
# [15] = molecular target: Gal(b1-4)GlcNAc(b1-6)Gal(b1-4)GlcNAc
# Summary of the method: as §1
# [16] = molecular target: Gal3S(b1-3)[Fuc(a1-4)]GlcNAc
# Summary of the method: as §1
# Gal3S6S(b1-4)GlcNAc6S = molecular target: Gal3S6S(b1-4)GlcNAc6S
# Summary of the method: as §1
# Gal6P(b1-4)GlcNAc = molecular target: Gal6P(b1-4)GlcNAc
# Summary of the method: as §1
# Gal6S(b1-4)Glc6S = molecular target: Gal6S(b1-4)Glc6S
# Summary of the method: as §1
# GalNAc(b1-4)GlcNAc6S = molecular target: GalNAc(b1-4)GlcNAc6S
# Summary of the method: as §1
# [17] = molecular target: Glc(a1-4)Glc(a1-4)Glc(a1-4)Glc
# Summary of the method: as §1
# [18] = molecular target: GlcNAc(b1-2)Gal(b1-3)GalNAc
# Summary of the method: as §1
# [19] = molecular target: GlcNAc(b1-2)Man(a1-3)[GlcNAc(b1-2)Man(a1-6)]Man(b1-4)GlcNAc(b1-4)[Fuc(a1-6)]GlcNAc
# Summary of the method: as §1
# [20] = molecular target: GlcNAc(b1-2)[GlcNAc(b1-6)]Man(a1-6)[GlcNAc(b1-2)Man(a1-3)]Man(b1-4)GlcNAc(b1-4)GlcNAc
# Summary of the method: as §1
# [21] = molecular target: GlcNAc(b1-3)Gal(b1-4)GlcNAc(b1-3)Gal(b1-4)GlcNAc(b1-3)GalNAc
# Summary of the method: as §1
# [22] = molecular target: GlcNAc(b1-3)[GlcNAc(b1-4)][GlcNAc(b1-6)]GlcNAc
# Summary of the method: as §1
# [23] = molecular target: Man(a1-3)[Man(a1-6)]Man(a1-6)[Man(a1-2)Man(a1-3)]Man(b1-4)GlcNAc(b1-4)GlcNAc
# Summary of the method: as §1
# [24] = molecular target: Man(a1-3)[Man(a1-6)]Man(a1-6)[Man(a1-3)]Man
# Summary of the method: as §1
# Man(a1-6)Man = molecular target: Man(a1-6)Man
# Summary of the method: as §1
# [25] = molecular target: Neu5Ac(a2-3)Gal(b1-3)GlcNAc(b1-2)Man(a1-3)[GlcNAc(b1-4)][Neu5Ac(a2-3)Gal(b1-3)GlcNAc(b1-2)Man(a1-6)]Man(b1-4)GlcNAc(b1-4)GlcNAc
# Summary of the method: as §1
# [26] = molecular target: Neu5Ac(a2-3)Gal(b1-3)GlcNAc(b1-4)Gal(b1-4)Glc
# Summary of the method: as §1
# Neu5Ac(a2-3)Gal(b1-4)Glc = molecular target: Neu5Ac(a2-3)Gal(b1-4)Glc
# Summary of the method: as §1
# [27] = molecular target: Neu5Ac(a2-3)Gal(b1-4)GlcNAc(b1-2)Man
# Summary of the method: as §1
# [28] = molecular target: Neu5Ac(a2-3)Gal(b1-4)GlcNAc(b1-2)[Neu5Ac(a2-3)Gal(b1-4)GlcNAc(b1-4)]Man(a1-3)[GlcNAc(b1-4)][Neu5Ac(a2-3)Gal(b1-4)GlcNAc(b1-4)Man(a1-6)]Man(b1-4)GlcNAc(b1-4)GlcNAc
# Summary of the method: as §1
# [29] = molecular target: Neu5Ac(a2-3)Gal(b1-4)GlcNAc(b1-3)Gal(b1-4)GlcNAc(b1-2)Man(a1-3)[Neu5Ac(a2-3)Gal(b1-4)GlcNAc(b1-3)Gal(b1-4)GlcNAc(b1-2)Man(a1-6)]Man(b1-4)GlcNAc(b1-4)GlcNAc
# Summary of the method: as §1
# [30] = molecular target: Neu5Ac(a2-3)[GalNAc(b1-4)]Gal(b1-4)GlcNAc
# Summary of the method: as §1
# [31] = molecular target: Neu5Ac(a2-6)Gal(b1-4)GlcNAc(b1-2)Man(a1-3)[Gal(b1-4)GlcNAc(b1-2)Man(a1-6)]Man(b1-4)GlcNAc(b1-4)GlcNAc
# Summary of the method: as §1
# [32] = molecular target: Neu5Ac(a2-6)Gal(b1-4)GlcNAc(b1-2)Man(a1-6)[Man(a1-3)]Man(b1-4)GlcNAc(b1-4)GlcNAc
# Summary of the method: as §1
# [33] = molecular target: Neu5Ac(a2-6)Gal(b1-4)GlcNAc(b1-2)[Neu5Ac(a2-6)Gal(b1-4)GlcNAc(b1-4)]Man(a1-3)[GlcNAc(b1-4)][Neu5Ac(a2-6)Gal(b1-4)GlcNAc(b1-4)Man(a1-6)]Man(b1-4)GlcNAc(b1-4)GlcNAc
# Summary of the method: as §1
# [34] = molecular target: Neu5Ac(a2-6)Gal(b1-4)GlcNAc(b1-3)Gal(b1-4)GlcNAc
# Summary of the method: as §1
# [35] = molecular target: Neu5Ac(a2-6)Gal(b1-4)GlcNAc(b1-3)Gal(b1-4)GlcNAc(b1-3)Gal(b1-4)GlcNAc(b1-2)Man(a1-3)[Neu5Ac(a2-6)Gal(b1-4)GlcNAc(b1-3)Gal(b1-4)GlcNAc(b1-3)Gal(b1-4)GlcNAc(b1-2)Man(a1-6)]GalNAc
# Summary of the method: as §1
# [36] = molecular target: Neu5Ac(a2-8)Neu5Ac(a2-3)[GalNAc(b1-4)]Gal(b1-4)Glc
# Summary of the method: as §1
# [37] = molecular target: Neu5Ac(a2-8)Neu5Ac(a2-8)Neu5Ac(a2-8)Neu5Ac(a2-3)[GalNAc(b1-4)]Gal(b1-4)Glc
# Summary of the method: as §1
# [38] = molecular target: Neu5Gc(a2-3)Gal(b1-3)[Fuc(a1-4)]GlcNAc
# Summary of the method: as §1
# Neu5Gc(a2-3)Gal(b1-4)Glc = molecular target: Neu5Gc(a2-3)Gal(b1-4)Glc
# Summary of the method: as §1
# [39] = molecular target: Neu5Gc(a2-3)Gal(b1-4)GlcNAc
# Summary of the method: as §1
binder,measurement,setting,value
B1,glycan array binding signal (z-score),[1],-0.523
same,glycan array binding signal (z-score),[2],2.31
same,glycan array binding signal (z-score),[3],2.37
same,glycan array binding signal (z-score),[4],-0.546
same,glycan array binding signal (z-score),[5],-0.056
same,glycan array binding signal (z-score),[6],0.387
same,glycan array binding signal (z-score),[7],0.606
same,glycan array binding signal (z-score),[8],3.39
same,glycan array binding signal (z-score),Gal(a1-3)Gal(b1-3)GlcNAc,3.11
same,glycan array binding signal (z-score),Gal(b1-3)GalNAc,-0.395
same,glycan array binding signal (z-score),[9],0.178
same,glycan array binding signal (z-score),Gal(b1-3)GlcNAc(b1-2)Man,5.29
same,glycan array binding signal (z-score),[10],-0.295
same,glycan array binding signal (z-score),[11],-0.368
same,glycan array binding signal (z-score),Gal(b1-4)Glc6S,-0.386
same,glycan array binding signal (z-score),[12],3.63
same,glycan array binding signal (z-score),[13],0.677
same,glycan array binding signal (z-score),[14],2.85
same,glycan array binding signal (z-score),[15],0.04
same,glycan array binding signal (z-score),[16],-0.07
same,glycan array binding signal (z-score),Gal3S6S(b1-4)GlcNAc6S,2.4
same,glycan array binding signal (z-score),Gal6P(b1-4)GlcNAc,-0.342
same,glycan array binding signal (z-score),Gal6S(b1-4)Glc6S,0.802
same,glycan array binding signal (z-score),GalNAc(b1-4)GlcNAc6S,0.352
same,glycan array binding signal (z-score),[17],0.933
same,glycan array binding signal (z-score),[18],-0.097
same,glycan array binding signal (z-score),[19],-0.143
same,glycan array binding signal (z-score),[20],-0.46
same,glycan array binding signal (z-score),[21],-0.477
same,glycan array binding signal (z-score),[22],-0.34
same,glycan array binding signal (z-score),[23],-0.258
same,glycan array binding signal (z-score),[24],-0.303
same,glycan array binding signal (z-score),Man(a1-6)Man,1.5
same,glycan array binding signal (z-score),[25],-0.549
same,glycan array binding signal (z-score),[26],0.467
same,glycan array binding signal (z-score),Neu5Ac(a2-3)Gal(b1-4)Glc,-0.089
same,glycan array binding signal (z-score),[27],7.73
same,glycan array binding signal (z-score),[28],0.06
same,glycan array binding signal (z-score),[29],1.33
same,glycan array binding signal (z-score),[30],-0.414
same,glycan array binding signal (z-score),[31],-0.423
same,glycan array binding signal (z-score),[32],-0.589
same,glycan array binding signal (z-score),[33],-0.513
same,glycan array binding signal (z-score),[34],-0.402
same,glycan array binding signal (z-score),[35],2.58
same,glycan array binding signal (z-score),[36],-0.56
same,glycan array binding signal (z-score),[37],-0.413
same,glycan array binding signal (z-score),[38],-0.319
same,glycan array binding signal (z-score),Neu5Gc(a2-3)Gal(b1-4)Glc,3.18
same,glycan array binding signal (z-score),[39],-0.416
